Source: PubChem BioAssay (Broad Institute)
IDH1 mut inh: IDH1 R132H (human) inhibition; O75874; IDH1 R132H reductase, diaphorase/resazurin fluorescence, 60 min; inhibition, % at 10 µM; actives 0.18% (n = 70,000); in the data active = inhibition above about 34%
Hits are given with their value; - = inactive. Many of the other results were omitted from the sample, so hits are more common in it than they were.

SMILES	IDH1 mut inh
CC(C)(O)/C=C/C(=O)[C@](C)(O)C1[C@H](O)C[C@@]2(C)[C@@H]3CC=C4C(CC(=O)C(=O)C4(C)C)[C@]3(C)C(=O)C[C@@]12C (some centres undefined)	-
N#CC(C#N)=Cc1cc(O)c(O)c(O)c1	33
N#CC(C#N)=Cc1ccc(O)cc1	-
